PPARg SRC3 recr = promotes SRC-3 coactivator recruitment by human PPARgamma; P37231; biochemical PPARgamma/SRC-3 coactivator recruitment assay; activation, % at 8 µM; 200,000 compounds, 0.26% hits; AID 731; in the data active = activation above about 23%
SRC1 TRFRET art = flags TR-FRET format artefacts in PPARgamma SRC-1 recruitment agonist screen | TR-FRET detection artefact counter-screen, emission ratio; stronger effect = higher value | TR-FRET ratio at 8 µM | 99,000 compounds, 0.34% hits | AID 1051; in the data active = TR-FRET ratio above about 2300
SRC3 TRFRET art = TR-FRET artefact, counter-screen to PPARgamma/SRC-3 agonist assay | 99,000 compounds, 0.39% hits | AID 1048 | PPARgamma/SRC-3 format; stronger effect = higher value | TR-FRET ratio at 8 µM; in the data active = TR-FRET ratio above about 2000
PPARg SRC1 recr = promotes SRC-1 coactivator recruitment by human PPARgamma; P37231; PPARgamma-SRC-1 coactivator recruitment biochemical assay; activation, % at 8 µM; 200,000 compounds, 0.41% hits; AID 631; in the data active = activation above about 19%
PPARg SRC-2 ag = PPARgamma-driven SRC-2 recruitment agonism; P37231; activation, % at 8 µM; PPARgamma LBD-SRC-2 recruitment, biochemical; 200,000 compounds, 0.34% hits; AID 1032
TR-FRET SRC-2 ct = counter-screen for PPARgamma SRC-2 recruitment agonists: TR-FRET artefact. TR-FRET ratio at 8 µM. 200,000 compounds, 0.4% hits. stronger effect = higher value. AID 1049; in the data active = TR-FRET ratio above about 2000
PPARg SRC2 conf = human PPARgamma SRC-2 recruitment agonism, confirmation | shares compounds with PPARg SRC3 recr | biochemical SRC-2 recruitment by PPARgamma | activation, % at 8 µM | 790 compounds, 52% hits
PPARg SRC1 ag = confirmation of agonists of SRC-1 recruitment by human PPARgamma. PPARgamma–SRC-1 coactivator recruitment biochemical assay. 790 compounds, 43% hits. AID 1300. activation, % at 8 µM. shares compounds with PPARg SRC3 recr; in the data active = activation above about 20%
PPARg SRC3 conf = confirmation of agonists of SRC-3 recruitment by human PPARgamma. shares compounds with PPARg SRC3 recr. biochemical PPARgamma-SRC-3 coactivator recruitment, agonist mode. activation, % at 8 µM. 790 compounds, 29% hits. AID 1301; in the data active = activation above about 24%
Target sequence (P37231 whole entry, looked up): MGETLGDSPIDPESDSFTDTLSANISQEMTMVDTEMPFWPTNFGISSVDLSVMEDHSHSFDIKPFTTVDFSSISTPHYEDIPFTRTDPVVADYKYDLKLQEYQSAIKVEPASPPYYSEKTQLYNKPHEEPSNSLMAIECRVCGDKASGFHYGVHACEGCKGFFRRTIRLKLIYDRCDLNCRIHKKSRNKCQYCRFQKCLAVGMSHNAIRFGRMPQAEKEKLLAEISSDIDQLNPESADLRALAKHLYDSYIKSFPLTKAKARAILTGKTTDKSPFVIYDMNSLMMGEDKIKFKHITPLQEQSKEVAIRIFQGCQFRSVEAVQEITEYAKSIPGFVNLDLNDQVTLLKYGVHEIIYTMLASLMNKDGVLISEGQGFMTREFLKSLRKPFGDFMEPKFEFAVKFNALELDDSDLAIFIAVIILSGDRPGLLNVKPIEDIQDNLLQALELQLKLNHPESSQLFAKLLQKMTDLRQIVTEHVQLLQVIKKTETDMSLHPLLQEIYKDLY
Target sequence (Q9Y6Q9 whole entry, looked up): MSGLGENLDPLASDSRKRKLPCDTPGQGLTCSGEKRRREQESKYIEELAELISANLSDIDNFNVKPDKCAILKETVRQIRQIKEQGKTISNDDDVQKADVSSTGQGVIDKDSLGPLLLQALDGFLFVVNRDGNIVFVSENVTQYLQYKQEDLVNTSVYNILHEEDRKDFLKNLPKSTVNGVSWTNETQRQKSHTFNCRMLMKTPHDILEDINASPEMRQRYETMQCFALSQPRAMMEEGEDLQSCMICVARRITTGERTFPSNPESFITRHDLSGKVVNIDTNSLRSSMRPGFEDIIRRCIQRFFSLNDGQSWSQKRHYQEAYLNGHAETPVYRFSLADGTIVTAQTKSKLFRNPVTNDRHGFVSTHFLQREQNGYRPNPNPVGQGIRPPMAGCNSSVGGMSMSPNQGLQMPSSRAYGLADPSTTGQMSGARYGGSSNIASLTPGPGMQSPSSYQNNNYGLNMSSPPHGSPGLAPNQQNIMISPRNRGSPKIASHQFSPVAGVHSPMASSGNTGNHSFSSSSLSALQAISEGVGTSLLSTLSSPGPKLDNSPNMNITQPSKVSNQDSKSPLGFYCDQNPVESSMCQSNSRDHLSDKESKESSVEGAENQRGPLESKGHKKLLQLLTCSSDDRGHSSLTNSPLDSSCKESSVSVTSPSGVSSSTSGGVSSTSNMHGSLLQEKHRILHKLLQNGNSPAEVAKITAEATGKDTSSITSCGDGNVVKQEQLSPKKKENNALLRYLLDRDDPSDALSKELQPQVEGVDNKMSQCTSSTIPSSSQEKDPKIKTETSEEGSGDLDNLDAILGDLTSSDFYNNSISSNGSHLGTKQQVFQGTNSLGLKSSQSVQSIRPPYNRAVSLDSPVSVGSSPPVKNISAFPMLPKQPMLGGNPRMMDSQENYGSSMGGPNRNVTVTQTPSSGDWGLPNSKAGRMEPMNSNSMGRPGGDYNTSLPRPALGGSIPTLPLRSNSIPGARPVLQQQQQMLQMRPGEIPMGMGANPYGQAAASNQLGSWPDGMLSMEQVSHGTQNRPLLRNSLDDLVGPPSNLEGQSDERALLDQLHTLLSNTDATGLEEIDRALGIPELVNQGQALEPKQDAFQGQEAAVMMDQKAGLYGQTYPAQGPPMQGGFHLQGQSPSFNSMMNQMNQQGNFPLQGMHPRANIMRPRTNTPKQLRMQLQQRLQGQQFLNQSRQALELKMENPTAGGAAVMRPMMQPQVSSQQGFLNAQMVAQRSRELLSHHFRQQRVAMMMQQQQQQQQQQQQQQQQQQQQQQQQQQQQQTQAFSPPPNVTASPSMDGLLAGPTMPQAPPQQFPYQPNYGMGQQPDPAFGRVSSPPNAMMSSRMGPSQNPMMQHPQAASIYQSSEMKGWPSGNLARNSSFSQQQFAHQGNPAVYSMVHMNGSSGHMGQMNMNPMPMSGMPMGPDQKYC
Large screens that a line does not name were inactive (follow-up assays come after a bar, where shown). Sampled rows, rich in hits. Any-hit rate of the full collection: about 0.9%. Rule as the data show it, unless noted: active = activation above about 22%; inactive = the rest.

CCc1cc2c(=O)n(CCC(C)C)c(=S)[nH]c2s1	TR-FRET SRC-2 ct 1976
Oc1c(Br)cc(Br)cc1C=NCc1ccc(F)cc1	PPARg SRC1 recr 20.7
Cc1cc(=O)[nH]c(SCC(=O)Nc2ccc(S(=O)(=O)N3CCCCC3)cc2)n1	none (no result: SRC1 TRFRET art, SRC3 TRFRET art)
CCOC(=O)CSc1nc(N)c(C(=O)Nc2ccc(N(C)C)cc2)s1	PPARg SRC1 recr 22 (no result: SRC1 TRFRET art, SRC3 TRFRET art) | PPARg SRC2 conf inactive | PPARg SRC1 ag inactive | PPARg SRC3 conf inactive
COc1ccc(C2(CNC(=O)c3ccc(OC)c([N+](=O)[O-])c3)CCCCC2)cc1OC	none
CCOC(=O)CNC(=S)N1CCn2c(nc3ccccc32)C1	none
CCCCC(CC)Cn1c2nc3ccccc3nc2c2c(=N)oc(C)nc21 (stereo not drawn)	PPARg SRC-2 ag 47.6, TR-FRET SRC-2 ct 2312 (no result: SRC1 TRFRET art, SRC3 TRFRET art)
Cc1[nH]c(=O)[nH]c(=O)c1S(=O)(=O)N(CC(C)C)CC(C)C	none
N#Cc1ccccc1CSc1ccc(-c2nc3ccccc3[nH]2)cn1	PPARg SRC3 recr 26, PPARg SRC1 recr 22, PPARg SRC-2 ag 33 (no result: SRC1 TRFRET art, SRC3 TRFRET art) | PPARg SRC2 conf 35 | PPARg SRC1 ag 23 | PPARg SRC3 conf inactive
CCn1ccc(C(=O)Nc2c(C)nn(Cc3c(F)c(F)c(F)c(F)c3F)c2C)n1	none
Cn1c(=O)cc(SCC(=O)NCC2CCCO2)c2ccccc21 (stereo not drawn)	PPARg SRC3 recr 78, PPARg SRC1 recr 45, PPARg SRC-2 ag 49, TR-FRET SRC-2 ct 2686 (no result: SRC1 TRFRET art, SRC3 TRFRET art) | PPARg SRC2 conf 35 | PPARg SRC1 ag 23 | PPARg SRC3 conf inactive
Cc1ccc(C(=O)COC(=O)c2ccc(O)cc2)cc1	none
S=C(c1ccc(-c2cccc(Cl)c2)o1)N1CCOCC1	none
N#Cc1ccccc1Sc1ccccc1C(=O)OCC(N)=O	none
CCOC(=O)c1c(OCC)[nH]c2c1cc(O)c1ccccc12	PPARg SRC1 recr 19 (no result: SRC1 TRFRET art, SRC3 TRFRET art) | PPARg SRC2 conf inactive | PPARg SRC1 ag inactive | PPARg SRC3 conf inactive
S=c1[nH]nc(-c2ccccc2)o1	PPARg SRC3 recr 71, PPARg SRC1 recr 56, PPARg SRC-2 ag 67, TR-FRET SRC-2 ct 2863 (no result: SRC1 TRFRET art, SRC3 TRFRET art) | PPARg SRC2 conf 52 | PPARg SRC1 ag 37 | PPARg SRC3 conf 35
C=CCOc1c(Cl)cc(CNc2ccc(N(C)C)cc2)cc1OC	PPARg SRC3 recr 120, PPARg SRC1 recr 60, PPARg SRC-2 ag 103, TR-FRET SRC-2 ct 2956 (no result: SRC1 TRFRET art, SRC3 TRFRET art) | PPARg SRC2 conf inactive | PPARg SRC1 ag inactive | PPARg SRC3 conf inactive
CCc1ccc(C2CC(=O)N3CN(c4ccccc4)CSC3=C2C#N)cc1 (stereo not drawn)	none (no result: SRC1 TRFRET art, SRC3 TRFRET art)
CCOC(=O)CN1N=C(/C=C/c2ccc(C(C)C)cc2)CCC1=O	none
O=C1CN(C(=O)/C=C/c2ccccc2F)c2ccccc2N1	none
CC(C)C(C)(C#N)NC(=O)CSc1nnc(-c2ccncc2)n1Cc1ccccc1 (stereo not drawn)	none (no result: SRC1 TRFRET art, SRC3 TRFRET art)
C=CCc1c(NCCO)nc(C)[nH]c1=O	none
Cn1c(=O)cc(SCC(=O)N2CCN(c3ccccc3)CC2)c2ccccc21	PPARg SRC3 recr 40, PPARg SRC1 recr 34, PPARg SRC-2 ag 47, TR-FRET SRC-2 ct 2466 (no result: SRC1 TRFRET art, SRC3 TRFRET art) | PPARg SRC2 conf 40 | PPARg SRC1 ag 28 | PPARg SRC3 conf 29
O=C(Cc1ccc(Cl)cc1)Nc1ccc2oc(-c3ccncc3)nc2c1	none (no result: SRC1 TRFRET art, SRC3 TRFRET art)
COCCOC(=O)c1c(C)oc2ccc(OC(=O)COc3c(F)c(F)c(F)c(F)c3F)cc12	none (no result: SRC1 TRFRET art, SRC3 TRFRET art)
COC(=O)C1=C(C)N(Cc2cccnc2)C(=O)/C1=C\c1sccc1C	none
CC(=O)CSc1ccc(-c2nc3cc(C)c(C)cc3[nH]2)cn1	none
O=C1c2ccccc2-c2onc3ccc(NCc4ccco4)c1c23	SRC3 TRFRET art 2084, PPARg SRC1 recr 32, PPARg SRC-2 ag 35 | PPARg SRC2 conf 23 | PPARg SRC1 ag inactive | PPARg SRC3 conf inactive
CC(=O)CSc1nc(-c2cccs2)c(C#N)c(=O)[nH]1	SRC1 TRFRET art 2767, SRC3 TRFRET art 2268, PPARg SRC-2 ag 26, TR-FRET SRC-2 ct 2150 | PPARg SRC2 conf 31 | PPARg SRC1 ag 20 | PPARg SRC3 conf inactive
COC(=O)c1ccc(CO/N=C/c2ccc(OC)cc2)o1	none
CN(C)/C=C/c1oc2ccc(O)cc2c1[N+](=O)[O-]	PPARg SRC-2 ag 24 | PPARg SRC2 conf inactive | PPARg SRC1 ag inactive | PPARg SRC3 conf inactive
CCCCc1nc2sc3c(SCC(=O)NCc4ccco4)ncnc3c2c2c1CCC2	PPARg SRC1 recr 22.0 (no result: SRC1 TRFRET art, SRC3 TRFRET art) | PPARg SRC2 conf 37.5 | PPARg SRC1 ag 26.2 | PPARg SRC3 conf 25.8
COc1ccc2nc(SCC(=O)N3CCCCC3)c(C#N)cc2c1	none
Cc1ccc(S(=O)(=O)c2nc(Nc3ccccc3)sc2Cl)cc1	none
COc1ccc(-c2nc(-c3cccs3)c(-c3cccs3)[nH]2)cc1O	PPARg SRC3 recr 90, PPARg SRC1 recr 63, PPARg SRC-2 ag 89, TR-FRET SRC-2 ct 3397 (no result: SRC1 TRFRET art, SRC3 TRFRET art) | PPARg SRC2 conf 56 | PPARg SRC1 ag 44 | PPARg SRC3 conf 40
CCc1ccc(/C=C2/C(=O)N(C)C(=S)N2CC(=O)OC)s1	none
COc1ccc(CNC(=O)CSc2cc(=O)n(C)c3ccccc23)cc1	PPARg SRC3 recr 24, SRC1 TRFRET art 2843, SRC3 TRFRET art 2050, PPARg SRC1 recr 40, PPARg SRC-2 ag 26, TR-FRET SRC-2 ct 2425 | PPARg SRC2 conf 37 | PPARg SRC1 ag 24 | PPARg SRC3 conf 24
CCN1CCN(C(=O)CSc2cc(=O)n(C)c3ccccc23)CC1	SRC1 TRFRET art 2968, SRC3 TRFRET art 2490, PPARg SRC1 recr 33, TR-FRET SRC-2 ct 2412 | PPARg SRC2 conf 29 | PPARg SRC1 ag inactive | PPARg SRC3 conf inactive
CCCCSc1nc(C)nc2c1c(=O)n(C)c(=O)n2C	none (no result: SRC1 TRFRET art, SRC3 TRFRET art)
COc1ccc(C2C(C(C)=O)=C(O)C(=O)N2c2nccs2)cc1OC (stereo not drawn)	none
